Composite z-score and z-score data for 5 compounds are collected here from PubChem BioAssay.

Experiment [1] has as its system PRMT1 (protein arginine N-methyltransferase 1). The experiment is described as follows: small molecules binding arginine methyltransferase PRMT1 – biochemical, small-molecule microarray, 635 nm fluorescence, primary screen (AID 1088).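 Also: binding of Prmt1 protein to compounds spotted on small-molecule microarray slides.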 Conditions: higher = more signal.
A short description of experiment [2]: growth effects on S. cerevisiae YJM789 – YJM789 clinical isolate, OD600, 24 h, basal, primary screen (AID 1089).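 Also: growth of clinical yeast isolate S. cerevisiae YJM 789 seeded 1000 cells per well; test concentration not given here.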 As to conditions: higher = more signal, called active from +8 up or from −8 down.
Experiment [3] can be described thus: S. pombe growth modifiers, basal conditions – strain 972, OD600, 24 h, no modulator, primary screen (AID 1090).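 Also: basal condition with compound alone and no growth modifier present; test concentration not given here.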 Conditions: S. pombe 972 growth, higher = more signal, called active from +8 up or from −8 down.
Experiment [4] can be described thus: budding yeast growth modifiers under rapamycin – strain BY4716, OD600, 96 h, primary screen (AID 1091). Also: test concentration not given here. Conditions: S. cerevisiae BY4716 + rapamycin, higher = more signal, called active from +8 up or from −8 down.
Experiment [5] has as its target Torsin-1A-interacting protein 2 (Homo sapiens) (UniProt Q8NFQ8). The experiment is described as follows: small molecules binding lysate-expressed LULL1 – cell lysate, human LULL1 lysate, 635/667 nm fluorescence, primary screen (AID 1092).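 Also: probe is lysate of COS7 cells overexpressing human LULL1; score merges per-feature 667 nm fluorescence with signal-to-noise.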 As to conditions: small-molecule microarray, hLULL1 lysate binding, 635 nm fluorescence; higher = more signal.
The nature of experiment [6]: optical density change of DRC41 E. coli – strain DRC41, OD650, 24 h, E. coli filamentation project, primary screen (AID 1093).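 Also: MC1000 strain lacking acrAB efflux and sulA so SOS filamentation is blocked; test concentration not given here.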 As to conditions: E. coli DRC41 growth, higher = more signal, called active from +8 up or from −8 down.
Experiment [7] is described as follows: probe aLefty2 binding to arrayed compounds – biochemical, biotinylated probe, 635/667 nm fluorescence, primary screen (AID 1094).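 Also: score merges spot fluorescence near 667 nm with spot signal-to-noise ratio.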 Conditions: small-molecule microarray, higher = more signal.
The subject of experiment [8] is Noggin (protein binding on small-molecule microarray). Briefly: small molecules binding Noggin protein – biochemical, 635/667 nm fluorescence, primary screen (AID 1095).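 Also: score merges 667 nm feature fluorescence with signal to noise over triplicate slides.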 As to conditions: 635 nm fluorescence, higher = more signal.
The target in experiment [9] is Neurogenic locus notch homolog protein 3 (Homo sapiens) (UniProt Q9UM47). The experiment is described as follows: small molecules binding NOTCH3 protein – biochemical, 635/667 nm fluorescence, primary screen (AID 1096). Conditions: small-molecule microarray, 635 nm fluorescence, higher = more signal.
A short description of experiment [10]: probe aEGFR binding to arrayed compounds – biochemical, biotinylated probe, 635/667 nm fluorescence, primary screen (AID 1097).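 Also: probe is a biotinylated anti-EGFR antibody binding compounds printed on slides; score combines fluorescence near 667 nm and signal to noise of each spot.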 Conditions: small-molecule microarray, higher = more signal.
In experiment [11] the test system is Plasmodium falciparum Sir2 (PF13_0152, Sir2A). The experiment is described as follows: Plasmodium falciparum Sir2A binding compounds – biochemical, small-molecule microarray, 635 nm fluorescence, primary screen (AID 1098).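 Also: score merges spot fluorescence intensity with its signal-to-noise ratio.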 As to conditions: fluorescence 635 nm, higher = more signal.
Experiment [12] in a line: probe aDKK1 binding to arrayed compounds – biochemical, biotinylated probe, 635/667 nm fluorescence, primary screen (AID 1099).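 Also: score merges 667nm spot fluorescence with signal to noise across triplicate slides; reference of the scale not given here.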 As to conditions: small-molecule microarray, higher = more signal.
A short description of experiment [13]: probe aCHRDL2 binding to arrayed compounds – biochemical, biotinylated probe, 635/667 nm fluorescence, primary screen (AID 1100). As to conditions: small-molecule microarray, higher = more signal.
The nature of experiment [14]: change in splice reporter luminescence, either direction, cell-based, HEK293, spliceosome inhibition project, primary screen (AID 1101).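 Also: HEK293 cells carrying a splicing-competent luciferase reporter gene; test concentration not given here.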 Conditions: HEK293 splicing luciferase reporter, 24 h, higher = more signal, called active from +8 up or from −8 down. (In general: In a reporter assay the amount or activity of a reporter protein is the signal.)
In experiment [15] the target is Fibroblast growth factor 10 (Homo sapiens) (UniProt O15520). Briefly: compounds binding fibroblast growth factor 10 – biochemical, small-molecule microarray, 635 nm fluorescence, primary screen (AID 1102). Conditions: FGF10 binding, fluorescence 635 nm, higher = more signal.
In experiment [16] the test system is glycogen synthase kinase-3 (GSK3A per assay name; protocol says GSK3B). Briefly: compounds binding glycogen synthase kinase-3 – biochemical, small-molecule microarray, 635 nm fluorescence, GSK3A, primary screen (AID 1103). Also: the record names both GSK3A and GSK3B. Conditions: fluorescence 635 nm, higher = more signal.
Experiment [17] addresses Epidermal growth factor receptor (Homo sapiens) (UniProt P00533). Briefly: compounds binding epidermal growth factor receptor – biochemical, small-molecule microarray, 635 nm fluorescence, primary screen (AID 1104).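 Also: score merges 667 nm emission intensity with spot signal to noise over triplicate slides.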 Conditions: EGFR binding, higher = more signal.
Experiment [18] addresses Follistatin-related protein 3 (Homo sapiens) (UniProt O95633). The experiment is described as follows: compounds binding follistatin-related protein 3 – biochemical, small-molecule microarray, 635 nm fluorescence, primary screen (AID 1105).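 Also: score merges emission near 667 nm and signal to noise per printed spot across three slides.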 Conditions: FSTL3 binding, higher = more signal.
The target of experiment [19] is Dickkopf-related protein 1 (Homo sapiens) (UniProt O94907). The experiment is described as follows: small molecules binding DKK1 protein – biochemical, small-molecule microarray, 635 nm fluorescence scan, primary screen (AID 1106).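 Also: score merges emission near 667 nm with signal to noise over three replicate slides.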 As to conditions: higher = more signal.
Experiment [20] has as its system Inhibin beta A chain (activin A). Briefly: small molecules binding activin A – biochemical, small-molecule microarray, 635 nm fluorescence scan, primary screen (AID 1107).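 Also: mouse activin A protein probed at 4.33 µg/mL on printed slides; score merges bound-protein fluorescence near 667 nm with spot signal-to-noise.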 Conditions: INHBA, higher = more signal.

Active and inactive are the calls of the source.

Chain of Fibroblast growth factor 10 (Homo sapiens) (O15520 whole entry, looked up): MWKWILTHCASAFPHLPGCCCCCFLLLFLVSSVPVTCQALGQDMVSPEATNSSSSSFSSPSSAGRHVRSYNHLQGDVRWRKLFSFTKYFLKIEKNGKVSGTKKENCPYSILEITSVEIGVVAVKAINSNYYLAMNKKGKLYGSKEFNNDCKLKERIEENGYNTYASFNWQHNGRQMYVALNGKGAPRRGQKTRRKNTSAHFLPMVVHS
Chain of Neurogenic locus notch homolog protein 3 (Homo sapiens) (Q9UM47 whole entry, looked up): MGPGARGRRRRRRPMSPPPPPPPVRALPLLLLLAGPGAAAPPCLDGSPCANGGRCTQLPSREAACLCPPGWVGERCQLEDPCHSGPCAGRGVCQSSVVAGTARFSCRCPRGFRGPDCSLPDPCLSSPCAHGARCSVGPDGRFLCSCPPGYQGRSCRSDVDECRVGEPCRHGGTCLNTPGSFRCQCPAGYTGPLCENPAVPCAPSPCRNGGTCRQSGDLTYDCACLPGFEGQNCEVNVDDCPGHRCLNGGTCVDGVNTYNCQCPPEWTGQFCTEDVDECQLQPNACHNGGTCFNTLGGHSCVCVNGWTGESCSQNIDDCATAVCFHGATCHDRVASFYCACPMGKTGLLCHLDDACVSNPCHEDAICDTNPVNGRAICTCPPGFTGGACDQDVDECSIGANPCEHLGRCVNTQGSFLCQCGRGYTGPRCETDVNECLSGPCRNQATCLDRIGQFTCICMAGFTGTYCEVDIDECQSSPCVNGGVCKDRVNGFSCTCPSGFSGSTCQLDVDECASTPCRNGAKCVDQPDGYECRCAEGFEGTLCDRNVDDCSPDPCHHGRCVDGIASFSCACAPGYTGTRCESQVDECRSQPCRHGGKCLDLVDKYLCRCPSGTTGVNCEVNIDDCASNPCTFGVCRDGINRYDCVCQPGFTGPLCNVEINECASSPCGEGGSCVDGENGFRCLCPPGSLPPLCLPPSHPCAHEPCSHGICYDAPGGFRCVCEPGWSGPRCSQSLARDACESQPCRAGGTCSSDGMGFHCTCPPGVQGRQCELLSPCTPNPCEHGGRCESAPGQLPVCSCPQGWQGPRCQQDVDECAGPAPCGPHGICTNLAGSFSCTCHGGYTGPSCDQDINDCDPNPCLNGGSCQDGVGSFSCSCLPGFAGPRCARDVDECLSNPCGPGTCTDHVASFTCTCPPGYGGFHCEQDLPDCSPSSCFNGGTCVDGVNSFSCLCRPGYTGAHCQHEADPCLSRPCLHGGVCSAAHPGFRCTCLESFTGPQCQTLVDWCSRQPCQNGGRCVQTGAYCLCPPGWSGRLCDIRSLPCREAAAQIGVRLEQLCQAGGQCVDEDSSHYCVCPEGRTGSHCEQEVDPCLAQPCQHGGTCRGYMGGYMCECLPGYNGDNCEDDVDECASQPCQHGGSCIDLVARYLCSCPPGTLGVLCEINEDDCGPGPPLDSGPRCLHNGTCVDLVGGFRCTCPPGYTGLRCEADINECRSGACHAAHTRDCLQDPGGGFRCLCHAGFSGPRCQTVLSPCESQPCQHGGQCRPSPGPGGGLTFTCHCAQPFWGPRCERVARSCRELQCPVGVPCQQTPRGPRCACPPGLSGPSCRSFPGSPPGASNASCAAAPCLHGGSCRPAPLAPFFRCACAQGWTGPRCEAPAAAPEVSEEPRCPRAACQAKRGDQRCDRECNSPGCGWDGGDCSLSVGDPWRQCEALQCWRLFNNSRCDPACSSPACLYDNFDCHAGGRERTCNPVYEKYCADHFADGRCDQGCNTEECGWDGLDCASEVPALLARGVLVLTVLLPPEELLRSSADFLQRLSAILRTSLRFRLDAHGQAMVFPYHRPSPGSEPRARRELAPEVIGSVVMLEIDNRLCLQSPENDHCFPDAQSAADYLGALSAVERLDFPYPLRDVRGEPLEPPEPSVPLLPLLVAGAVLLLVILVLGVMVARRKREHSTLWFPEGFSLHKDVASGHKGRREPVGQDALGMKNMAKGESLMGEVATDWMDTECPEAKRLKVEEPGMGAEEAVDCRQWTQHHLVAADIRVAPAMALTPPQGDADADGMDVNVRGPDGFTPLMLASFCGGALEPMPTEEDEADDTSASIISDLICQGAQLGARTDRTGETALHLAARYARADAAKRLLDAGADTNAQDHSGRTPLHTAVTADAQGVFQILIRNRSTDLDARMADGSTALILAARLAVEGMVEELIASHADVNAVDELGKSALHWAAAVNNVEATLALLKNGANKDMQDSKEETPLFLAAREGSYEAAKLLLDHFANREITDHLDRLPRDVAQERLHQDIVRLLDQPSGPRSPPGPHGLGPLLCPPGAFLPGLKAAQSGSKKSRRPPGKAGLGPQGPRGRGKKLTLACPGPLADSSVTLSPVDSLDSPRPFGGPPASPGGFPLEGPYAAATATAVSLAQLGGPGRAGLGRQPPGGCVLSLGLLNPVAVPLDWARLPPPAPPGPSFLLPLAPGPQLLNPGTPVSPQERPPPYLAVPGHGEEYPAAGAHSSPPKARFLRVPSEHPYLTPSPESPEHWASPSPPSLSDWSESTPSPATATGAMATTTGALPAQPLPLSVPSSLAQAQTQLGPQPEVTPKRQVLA
Chain of Torsin-1A-interacting protein 2 (Homo sapiens) (Q8NFQ8 whole entry, looked up): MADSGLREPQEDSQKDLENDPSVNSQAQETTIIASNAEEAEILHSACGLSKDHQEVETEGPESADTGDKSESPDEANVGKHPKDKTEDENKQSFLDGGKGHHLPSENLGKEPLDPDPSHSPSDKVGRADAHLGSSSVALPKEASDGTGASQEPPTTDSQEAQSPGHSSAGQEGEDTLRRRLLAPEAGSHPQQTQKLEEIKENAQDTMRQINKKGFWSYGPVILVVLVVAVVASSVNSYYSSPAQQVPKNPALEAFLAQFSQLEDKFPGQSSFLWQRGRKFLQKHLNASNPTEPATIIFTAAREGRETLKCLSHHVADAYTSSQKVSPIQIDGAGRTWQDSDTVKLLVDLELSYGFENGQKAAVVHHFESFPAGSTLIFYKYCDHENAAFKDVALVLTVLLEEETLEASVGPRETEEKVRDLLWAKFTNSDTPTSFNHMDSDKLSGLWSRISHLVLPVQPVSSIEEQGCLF
Chain of Epidermal growth factor receptor (Homo sapiens) (P00533 whole entry, looked up): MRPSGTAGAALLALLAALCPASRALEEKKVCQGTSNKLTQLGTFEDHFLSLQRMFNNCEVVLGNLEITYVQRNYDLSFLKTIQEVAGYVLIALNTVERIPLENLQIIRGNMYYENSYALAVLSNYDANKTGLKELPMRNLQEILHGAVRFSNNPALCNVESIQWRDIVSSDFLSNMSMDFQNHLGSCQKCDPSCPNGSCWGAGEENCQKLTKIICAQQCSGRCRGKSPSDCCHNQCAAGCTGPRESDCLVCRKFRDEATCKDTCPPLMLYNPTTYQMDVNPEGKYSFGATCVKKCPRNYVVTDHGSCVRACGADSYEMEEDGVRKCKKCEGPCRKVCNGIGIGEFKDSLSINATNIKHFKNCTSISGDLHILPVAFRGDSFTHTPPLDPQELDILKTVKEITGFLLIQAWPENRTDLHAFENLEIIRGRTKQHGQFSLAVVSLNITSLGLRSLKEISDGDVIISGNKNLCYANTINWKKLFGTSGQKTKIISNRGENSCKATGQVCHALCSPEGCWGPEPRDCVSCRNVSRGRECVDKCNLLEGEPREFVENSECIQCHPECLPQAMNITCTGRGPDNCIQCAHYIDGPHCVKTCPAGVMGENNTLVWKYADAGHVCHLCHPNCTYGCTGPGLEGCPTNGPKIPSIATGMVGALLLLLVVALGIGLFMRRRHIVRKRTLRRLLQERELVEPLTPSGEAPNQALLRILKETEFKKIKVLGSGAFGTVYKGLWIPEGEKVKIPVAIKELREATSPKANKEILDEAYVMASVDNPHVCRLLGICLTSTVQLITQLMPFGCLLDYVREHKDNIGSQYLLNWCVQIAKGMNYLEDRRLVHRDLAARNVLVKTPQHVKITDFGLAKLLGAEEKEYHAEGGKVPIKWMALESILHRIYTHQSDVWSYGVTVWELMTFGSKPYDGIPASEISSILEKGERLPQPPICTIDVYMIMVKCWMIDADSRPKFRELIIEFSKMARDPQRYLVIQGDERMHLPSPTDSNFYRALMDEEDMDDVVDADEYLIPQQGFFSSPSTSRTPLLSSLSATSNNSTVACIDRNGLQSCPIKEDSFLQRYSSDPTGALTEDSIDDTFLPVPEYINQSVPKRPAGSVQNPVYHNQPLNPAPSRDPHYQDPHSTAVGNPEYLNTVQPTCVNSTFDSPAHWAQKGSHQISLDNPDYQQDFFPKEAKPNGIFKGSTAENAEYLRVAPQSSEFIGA
Chain of Follistatin-related protein 3 (Homo sapiens) (O95633 whole entry, looked up): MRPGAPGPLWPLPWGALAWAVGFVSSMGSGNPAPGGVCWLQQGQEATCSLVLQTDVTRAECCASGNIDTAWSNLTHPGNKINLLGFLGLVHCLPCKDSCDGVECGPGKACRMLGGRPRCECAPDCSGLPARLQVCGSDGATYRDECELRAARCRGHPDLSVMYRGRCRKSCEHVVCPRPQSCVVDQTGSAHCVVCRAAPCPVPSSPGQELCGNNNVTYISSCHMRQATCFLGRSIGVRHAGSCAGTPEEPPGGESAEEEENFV
Chain of Dickkopf-related protein 1 (Homo sapiens) (O94907 whole entry, looked up): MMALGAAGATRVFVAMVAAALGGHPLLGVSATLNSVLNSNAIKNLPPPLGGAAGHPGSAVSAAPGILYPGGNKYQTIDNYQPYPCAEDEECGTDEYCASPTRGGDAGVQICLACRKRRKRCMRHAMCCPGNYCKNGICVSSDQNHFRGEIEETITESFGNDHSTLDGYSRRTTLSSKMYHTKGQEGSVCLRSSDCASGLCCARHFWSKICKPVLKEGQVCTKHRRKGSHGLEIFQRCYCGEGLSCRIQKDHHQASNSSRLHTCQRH

As to `COC(=O)Cn1c(C(=O)N2CCCC2)cc2c1C[C@H]1CN(C(=O)c3ccccc3)[C@@](Cc3ccccc3)(C(=O)OC)[C@@H]21`, the composite z-score in experiment [1] is -0.257; in [5], 2.52; in experiment [7] it was 0.302; in [8], -0.455; in [9], 0.74; in experiment [10], 0.168. The composite z-score in experiment [11] was 0.473; in experiment [12], 0.789; in experiment [13] it was 1.09; in experiment [15], 0.0175; in [16], -0.838; in [17], -0.282. Moreover, the composite z-score in experiment [18] is 0.105; in [19], -0.837; in [20], 0.632. Further, the z-score is 0.316 (inactive) in experiment [2]; 1.23 (inactive) in experiment [3]; 0.651 (inactive) in experiment [4]; 0.214 (inactive) in [6]; 0.309 (inactive) in experiment [14].
As to `O=C1O[C@H](c2ccccc2)[C@H](c2ccccc2)N2[C@H]1[C@@H](C(=O)NC[C@H](O)c1ccccc1)[C@]1(C(=O)Nc3ccc(C#CC4=CCCCC4)cc31)[C@H]2c1ccc(OCCO)cc1`, the composite z-score is 1.55 in [1]; 1.85 in experiment [5]; -0.104 in experiment [7]; 0.691 in experiment [8]; 1.11 in experiment [9]; -0.0494 in [10]. Also, the composite z-score in [11] was found to be 1.06; in [12], 0.607; in experiment [13], 0.469; in [15], 0.313; in experiment [16], 1.27; in experiment [17], 0.386. For the same compound, the composite z-score in [18] amounted to 0.968; in experiment [19], 0.703; in experiment [20], 1.05. Besides, the z-score in [2] was 2.99 (inactive); in experiment [3] it was 1.64 (inactive); in experiment [4], 4.01 (inactive); in [6] it was -0.422 (inactive); in [14], -1.33 (inactive).
For `COc1ccc(NN2C(C(O)c3cc(OC)c(OC)c(OC)c3)C=CC3C(=O)N(C4CCCCC4)C(=O)C32)cc1` (stereo not given), the composite z-score was determined as 0.544 in experiment [1]; 2.87 in experiment [5]; 0.358 in [7]; 0.116 in experiment [8]; 1.08 in [9]; 0.142 in [10]. Besides, the composite z-score in experiment [11] is 0.573; in [12], 1.16; in [13], 1.31; in [15] it was 0.672; in [16] it was 1.04; in experiment [17] it was -0.187. Further, the composite z-score is 0.563 in experiment [18], -0.61 in [19] and 0.973 in experiment [20]. The z-score in [2] was 0.199 (inactive); in experiment [3] it was 0.966 (inactive); in [4], 0.169 (inactive); in experiment [6] it was -0.319 (inactive); in [14], -0.617 (inactive).
With `N#Cc1ccc(NN2C(C(O)c3ccc(I)cc3)C=CC3C(=O)N(c4ccccc4)C(=O)C32)cc1` (stereo not given), the composite z-score in experiment [1] was 1.16; in experiment [5], 3.47; in experiment [7] it was 0.247; in experiment [8] it was -0.0788; in experiment [9], 1.07; in [10], 0.0601. The composite z-score in experiment [11] came out at 1.13; in experiment [12], 0.124; in [13], 1.03; in experiment [15], 0.549; in experiment [16], 0.656; in [17], 0.0977. For the same compound, the values for the composite z-score in experiment [18], in experiment [19] and in experiment [20] were 0.421, -0.337 and 0.462, respectively. The z-score in experiment [2] is 0.647 (inactive); in experiment [3], 2.19 (inactive); in experiment [4], 3.88 (inactive); in experiment [6] it was -1.38 (inactive); in [14] it was 2.17 (inactive).
As to `CO[C@@H]1COC(=O)[C@H](C)NC(=O)CC=C[C@@H](C)[C@H](NS(=O)(=O)c2ccc(C)cc2)COC(=O)CC=C[C@@H]1C`, the composite z-score in experiment [1] is -0.844; in experiment [5] it was -0.382; in [7], -0.207; in experiment [8], -0.0396; in [9] it was -0.693; in [10] it was -0.211. In addition, the composite z-score in experiment [11] was -0.876; in experiment [12] it was -0.435; in experiment [13], -0.505; in [15], 0.0743; in experiment [16], -0.11; in [17] it was 0.286. The composite z-score in [18] was -0.0201; in experiment [19], 0.0647; in experiment [20] it was -0.204. In addition, the z-score was 0.79 (inactive) in [2]; -0.0181 (inactive) in [3]; 0.256 (inactive) in experiment [4]; 0.452 (inactive) in experiment [6]; -0.373 (inactive) in [14].
